Test results taken from PubChem BioAssay AID1159580 (chemical genetic matrix, 2015).
Several values for one entry are separate records, joined by “and”; a condition that tells them apart may be missing. Equal entries are not always repeated. The campaign covered roughly 5,500 compounds. About 2,000 (36%) were called active. Roughly 18% stayed inconclusive and do not appear here. Rule as the data show it: active = normalized growth mostly below about 0.91 (no sharp cut-off); inconclusive = no clear call, values can overlap the other calls; inactive = mostly above about 0.92. The list shows a part of the results.

Assay: chemical genetic growth profiling, strain panel (AID 1159580);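 also: tested at 20 µM; growth read once vehicle control cultures reached saturation at 30 °C; 1 = growth at the plate median or of vehicle wells; lower values mean less growth of the strain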
Conditions: S. cerevisiae deletion strains, growth OD

Measured: normalized growth

COC(=O)C(C)c1ccc(C(=O)c2cccs2)cc1 (stereo unspecified)
inactive: locus YAL013W, strain DEP1, hits give low values 0.998 | locus YAL021C, strain ccr4, hits give low values 1.01 | locus YAL026C, strain drs2, hits give low values 0.988 | locus YAL030W, strain snc1, hits give low values 1.01 | locus YBL061C, strain skt5, hits give low values 1.01 | locus YBR009C, strain hhf1, hits give low values 1 | locus YBR021W, strain FUR4, hits give low values 0.971 | locus YBR023C, strain chs3, hits give low values 1.01 | locus YBR171W, strain sec66, hits give low values 1.01 | locus YBR229C, strain ROT2, hits give low values 0.998 | locus YBR231C, strain swc5, hits give low values 1.02 | locus YBR279W, strain paf1, hits give low values 1 | locus YCL011C, strain gbp2, hits give low values 1 | locus YCL016C, strain dcc1, hits give low values 1 | locus YCL029C, strain bik1, hits give low values 0.96 | locus YCL061C, strain MRC1, hits give low values 1.01 | locus YCL069W, strain vba3, hits give low values 1.01 | locus YCR088W, strain abp1, hits give low values 1 | locus YDL005C, strain med2, hits give low values 1.01 | locus YDL035C, strain GPR1, hits give low values 0.957 | locus YDL040C, strain nat1, hits give low values 1.01 | locus YDL074C, strain BRE1, hits give low values 0.981 | locus YDL101C, strain DUN1, hits give low values 1.01 | locus YDL134C, strain PPH21, hits give low values 0.996 | locus YDL185W, strain tfp1, hits give low values 0.939 | locus YDL192W, strain arf1, hits give low values 0.951 | locus YDR001C, strain nth1, hits give low values 1.02 | locus YDR069C, strain doa4, hits give low values 1.02 | locus YDR101C, strain arx1, hits give low values 0.975 | locus YDR137W, strain rgp1, hits give low values 1 | locus YDR150W, strain NUM1, hits give low values 0.985 | locus YDR159W, strain sac3, hits give low values 1.02 | locus YDR162C, strain NBP2, hits give low values 0.998 | locus YDR195W, strain ref2 0.993 | locus YDR297W, strain sur2, hits give low values 1.01 | locus YDR334W, strain swr1, hits give low values 1.01 | locus YDR335W, strain msn5, hits give low values 0.997 | locus YDR388W, hits give low values 0.973 | locus YDR392W, strain spt3, hits give low values 0.999 | locus YDR502C, strain sam2, hits give low values 0.959 | locus YEL003W, strain gim4, hits give low values 1.01 | locus YEL037C, strain rad23, hits give low values 1 | locus YEL061C, strain CIN8 (second series), hits give low values 1.01 | locus YEL061C, strain CIN8, hits give low values 0.991 | locus YER015W, strain faa2, hits give low values 1.01 | locus YER016W, strain bim1, hits give low values 1 | locus YER110C, hits give low values 0.955 | locus YER111C, strain swi4, hits give low values 1.01 | locus YER155C, strain BEM2 (second series), hits give low values 1.01 | locus YER155C, strain BEM2, hits give low values 0.997 | locus YER167W, strain BCK2, hits give low values 0.956 | locus YFR010W, strain ubp6, hits give low values 1.01 | locus YGL078C, strain dbp3, hits give low values 0.968 | locus YGL167C, strain pmr1, hits give low values 1.01 | locus YGL173C, strain kem1, hits give low values 1.02 | locus YGL227W, strain vid30, hits give low values 1.01 | locus YGL240W, strain doc1, hits give low values 1 | locus YGL248W, strain PDE1, hits give low values 0.998 | locus YGL253W, strain hxk2, hits give low values 1 | locus YGR078C, strain PAC10, hits give low values 0.995 | locus YGR135W, strain pre9, hits give low values 0.946 | locus YGR229C, strain SMI1, hits give low values 0.96 | locus YGR252W, strain gcn5, hits give low values 0.934 | locus YHR013C, strain ard1, hits give low values 1.01 | locus YHR027C, strain rpn1, hits give low values 1.01 | locus YHR030C, strain SLT2, hits give low values 0.991 and 0.936 | locus YHR079C, strain IRE1 (second series), hits give low values 0.968 | locus YHR079C, strain IRE1, hits give low values 0.949 | locus YHR094C, strain hxt1, hits give low values 0.947 | locus YHR129C, strain ARP1, hits give low values 0.999 | locus YHR142W, strain chs7, hits give low values 0.991 | locus YHR200W, strain rpn10, hits give low values 0.954 | locus YIL066C, strain RNR3, hits give low values 0.977 | locus YIL073C, strain SPO22, hits give low values 0.851 | locus YIR030C, strain dcg1, hits give low values 0.957 | locus YJL092W, strain hpr5, hits give low values 1 | locus YJL095W, strain BCK1 (second series), hits give low values 1.01 | locus YJL095W, strain BCK1, hits give low values 1.01 and 0.972 | locus YJL115W, strain asf1, hits give low values 1.03 | locus YJL129C, strain trk1, hits give low values 1.04 | locus YJL134W, strain LCB3, hits give low values 0.991 | locus YJL154C, strain vps35, hits give low values 1 | locus YJL164C, strain tpk1, hits give low values 0.998 | locus YJL166W, strain qcr8, hits give low values 1 | locus YJL168C, strain set2, hits give low values 0.973 | locus YJL187C, strain SWE1 (second series), hits give low values 1 | locus YJL187C, strain SWE1, hits give low values 1.01 | locus YJR043C, strain POL32, hits give low values 0.972 | locus YJR066W, strain TOR1, hits give low values 0.982
active: locus YDR318W, strain mcm21, hits give low values 0.907 | locus YGL086W, strain mad1, hits give low values 0.92
